According to PubChem BioAssay (NCI):
About 83,000 compounds went through this panel and 20% of them were active in at least one assay; those are over-represented in the sample as a whole.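 For each line, cells grew in 96-well plates with the test compound present at a single concentration for 48 hours.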 A number with no mark means an inactive call. Active and inactive are the calls of the source. How the source made its calls: active means growth percent below 10; inactive means the rest.

Assays:
Test in all cases: NCI-60 one-dose screen, 48 h (100 = growth as untreated, 0 = no growth, -100 = all killed)
Conditions in all cases: 10 µM unless noted
[1] = test system: NCI-H23 lung
[2] = test system: NCI-H226 lung
[3] = test system: NCI-H322M lung
[4] = test system: HOP-62 NSCLC
[5] = test system: NCI-H460 lung
[6] = test system: HOP-92 NSCLC
[7] = test system: NCI-H522 lung
[8] = test system: A549/ATCC NSCLC
[9] = test system: 786-0 renal
[10] = test system: COLO 205 colon
[11] = test system: DU-145 prostate
[12] = test system: K-562 leukemia
[13] = test system: MALME-3M melanoma
[14] = test system: MDA-MB-231 breast
[15] = test system: RXF 393 renal
[16] = test system: SF-268 CNS
[17] = test system: SF-295 CNS
[18] = test system: SF-539 CNS
[19] = test system: UACC-257 melanoma
[20] = test system: M14 melanoma

CC(=O)OC[C@]12CC[C@@H](c3cn(Cc4ccc(Cn5cc([C@@H]6CC[C@]7(COC(C)=O)CC[C@]8(C)[C@H](CC[C@@H]9[C@@]%10(C)CC[C@H](OC(C)=O)C(C)(C)[C@@H]%10CC[C@]98C)[C@@H]67)nn5)cc4)nn3)[C@@H]1[C@H]1CC[C@@H]3[C@@]4(C)CC[C@H](OC(C)=O)C(C)(C)[C@@H]4CC[C@@]3(C)[C@]1(C)CC2
growth [1]: 98.3%
growth [2]: 95.5%
growth [3]: 97.6%
growth [4]: 94.9%
growth [5]: 104%
growth [6]: 103%
growth [7]: 88.5%
growth [8]: 93.5%
growth [9]: 95.5%
growth [10]: 105%
growth [11]: 103%
growth [12]: 94.7%
growth [13]: 98.8%
growth [14]: 96.9%
growth [15]: 105%
growth [16]: 88.8%
growth [17]: 98.8%
growth [18]: 98.7%
growth [19]: 93.3%
growth [20]: 103%

OCCNc1nc(NCCO)nc(Nc2ccc(C3=NN(c4ccc(Cl)cc4)C(c4ccc(Cl)cc4)C3)cc2)n1 (stereo not given)
growth [1]: 70.4%
growth [2]: 104%
growth [3]: 50.7%
growth [4]: 47.2%
growth [5]: 36.2%
growth [6]: 81.9%
growth [7]: 63.9%
growth [8]: 50.9%
growth [9]: 16.7%
growth [10]: 65.5%
growth [11]: 51.9%
growth [12]: 13.3%
growth [13]: 70.1%
growth [14]: 63.7%
growth [15]: -26.1% (active)
growth [16]: 53%
growth [17]: 12.2%
growth [18]: 36.6%
growth [19]: 72.9%
growth [20]: 63.9%

CN1CCN(CC#CCOC(=O)CNC(=O)[C@]23CCC(C)(C)C[C@H]2C2=CC[C@@H]4[C@@]5(C)CC[C@H](O)C(C)(C)[C@@H]5CC[C@@]4(C)[C@]2(C)CC3)CC1
growth [1]: 94.2%
growth [2]: 93.5%
growth [3]: 94.2%
growth [4]: 90.4%
growth [5]: 96.4%
growth [6]: 88.7%
growth [7]: 87.8%
growth [8]: 79.2%
growth [9]: 80.3%
growth [10]: 85.4%
growth [11]: 96.7%
growth [12]: 70.1%
growth [13]: 92.5%
growth [14]: 95.5%
growth [15]: 78.1%
growth [16]: 88%
growth [17]: 96.9%
growth [18]: 83.5%
growth [19]: 95.1%
growth [20]: 96.8%

CCCCN(CCCC)CC(CN(CC)CC)OC(=O)Nc1ccccc1 (stereo not given)
growth [1]: 72.2%
growth [2]: 103%
growth [3]: 85%
growth [4]: 75.4%
growth [5]: 105%
growth [6]: 75%
growth [7]: 74.7%
growth [8]: 92.9%
growth [9]: 83%
growth [10]: 79.6%
growth [11]: 99.9%
growth [12]: 76%
growth [13]: 90.3%
growth [14]: 69.7%
growth [15]: 95.1%
growth [16]: 94.9%
growth [17]: 77.5%
growth [18]: 94.4%
growth [19]: 111%
growth [20]: 80.9%

C#C[C@@]1(O)[C@@H](CO)O[C@@H](n2cc(Cl)c3c(N)ncnc32)[C@@H]1O
growth [1]: 0.604% (active)
growth [2]: 1.13% (active)
growth [3]: -3.01% (active)
growth [4]: -4.82% (active)
growth [5]: -19.1% (active)
growth [6]: -27.1% (active)
growth [7]: -29% (active)
growth [8]: -31.1% (active)
growth [9]: -58.8% (active)
growth [10]: -39.4% (active)
growth [11]: 4.44% (active)
growth [12]: 4.99% (active)
growth [13]: -19.5% (active)
growth [14]: -6.34% (active)
growth [15]: -33.4% (active)
growth [16]: 15.3%
growth [17]: -26.8% (active)
growth [18]: -54.3% (active)
growth [19]: 40.9%
growth [20]: -25.8% (active)

CC(=O)[C@@H]1CC[C@]2(C(=O)O)CC[C@]3(C)[C@H](CC[C@@H]4[C@@]5(C)Cc6c([nH]c7ccccc67)C(C)(C)[C@@H]5CC[C@]43C)[C@@H]12
growth [1]: 54.4%
growth [2]: 64%
growth [3]: 77.3%
growth [4]: 74.8%
growth [5]: 44.9%
growth [6]: 80%
growth [7]: 46.4%
growth [8]: 31.4%
growth [9]: 75.1%
growth [10]: 79.6%
growth [11]: 59.4%
growth [12]: 37.8%
growth [13]: 96.1%
growth [14]: 83%
growth [15]: 73.2%
growth [16]: 63.4%
growth [17]: 36%
growth [18]: 74.3%
growth [19]: 84.2%
growth [20]: 78.7%

COc1cc(C2=NNC(c3ccc(N(C)C)cc3)C2)cc(OC)c1OC (stereo not given)
growth [1]: 36.1%
growth [2]: 62.2%
growth [3]: 46.2%
growth [4]: 36.4%
growth [5]: 10.5%
growth [6]: 29.2%
growth [7]: -6.25% (active)
growth [8]: 24.5%
growth [9]: 23%
growth [10]: 5.74% (active)
growth [11]: 3.51% (active)
growth [12]: -9.17% (active)
growth [13]: 83.7%
growth [14]: 31.9%
growth [15]: -31.7% (active)
growth [16]: 55.7%
growth [17]: 30.3%
growth [18]: -39.2% (active)
growth [19]: 62.6%
growth [20]: 21.7%

COc1ccccc1C(=O)/C=C/c1cc2cccc(OC)c2[nH]c1=O
growth [1]: -16.4% (active)
growth [2]: -22.1% (active)
growth [3]: 8.09% (active)
growth [4]: -8.85% (active)
growth [5]: -27.5% (active)
growth [6]: 10.6%
growth [7]: -72.7% (active)
growth [8]: 21.4%
growth [9]: 9.27% (active)
growth [10]: -49.7% (active)
growth [11]: 16.5%
growth [12]: 5.33% (active)
growth [13]: -0.686% (active)
growth [14]: -0.926% (active)
growth [15]: -43.5% (active)
growth [16]: 2.36% (active)
growth [17]: 14.1%
growth [18]: -10% (active)
growth [19]: 33.6%
growth [20]: 9.63% (active)

O=c1c2ccccc2oc2ccc(OCCCCCCN3CCCCCC3)cc12
growth [1]: 39.2%
growth [2]: 74.1%
growth [3]: 74.3%
growth [4]: 74.1%
growth [5]: 35%
growth [6]: 74.6%
growth [7]: 46%
growth [8]: 40.4%
growth [9]: 27.1%
growth [10]: -5.01% (active)
growth [11]: 65.6%
growth [12]: 2.32% (active)
growth [13]: -47.2% (active)
growth [14]: 43.7%
growth [15]: 36.8%
growth [16]: 61.7%
growth [17]: 38.9%
growth [18]: 54.9%
growth [19]: 2.49% (active)
growth [20]: -32% (active)

Nc1ccc2c(c1)C(=O)C(=O)c1c-2nc2ccccn12
growth [1]: -42.8% (active)
growth [2]: 13.3%
growth [3]: -6.65% (active)
growth [4]: -2.15% (active)
growth [5]: 0.968% (active)
growth [6]: -21.4% (active)
growth [7]: 17.5%
growth [8]: -45.4% (active)
growth [9]: 71.4%
growth [10]: -49.2% (active)
growth [11]: -91.1% (active)
growth [12]: 1.75% (active)
growth [13]: -98.7% (active)
growth [14]: -7.84% (active)
growth [15]: 29%
growth [16]: 26.6%
growth [17]: -67.6% (active)
growth [18]: -32.9% (active)
growth [19]: -67.9% (active)
growth [20]: -91.1% (active)

C=C1C(=O)O[C@H]2[C@H]1CC/C(COC(=O)N1CCC[C@H]1C(=O)Nc1ccc(OC)c(C(N)=O)c1O)=C\CC[C@@]1(C)O[C@@H]21
growth [1]: 79.5%
growth [2]: 52.8%
growth [3]: 90.6%
growth [4]: 88.6%
growth [5]: 73.9%
growth [6]: -11.2% (active)
growth [7]: -28.1% (active)
growth [8]: 75.4%
growth [9]: 41.4%
growth [10]: -25.7% (active)
growth [11]: 39.4%
growth [12]: 11.2%
growth [13]: 27.3%
growth [14]: 46%
growth [15]: -12.7% (active)
growth [16]: 54.6%
growth [17]: 90.1%
growth [18]: -4.09% (active)
growth [19]: 25.2%
growth [20]: 36.5%

Nc1c(C(=O)Nc2cccc3ccccc23)sc2nc3c(cc12)COCC3
growth [1]: 63.1%
growth [2]: 98%
growth [3]: 82.4%
growth [4]: 39.9%
growth [5]: 31.1%
growth [6]: 61.1%
growth [7]: 26.4%
growth [8]: 50.9%
growth [9]: 38.6%
growth [10]: 58.7%
growth [11]: 58.7%
growth [12]: 17.5%
growth [13]: 60.8%
growth [14]: 53.3%
growth [15]: 41.4%
growth [16]: 56.5%
growth [17]: 28.9%
growth [18]: 30%
growth [19]: 54.5%
growth [20]: 35.7%

O=C(Nc1nc2ccc(C(F)(F)F)cc2s1)c1cc(Cl)ccc1O
growth [1]: -12% (active)
growth [2]: 5.73% (active)
growth [3]: 10.6%
growth [4]: 4.72% (active)
growth [5]: 4.41% (active)
growth [6]: -12.3% (active)
growth [7]: -15.1% (active)
growth [8]: 11.3%
growth [9]: 9.95% (active)
growth [10]: -57.3% (active)
growth [11]: 25.9%
growth [12]: 5.73% (active)
growth [13]: -16.6% (active)
growth [14]: -10.5% (active)
growth [15]: -2.8% (active)
growth [16]: 19.5%
growth [17]: -31.2% (active)
growth [18]: 14.6%
growth [19]: -8.55% (active)
growth [20]: 15.1%

O=C(Nc1nccs1)c1noc2ccccc12
growth [1]: 91.9%
growth [2]: 92.7%
growth [3]: 92%
growth [4]: 86.8%
growth [5]: 96.6%
growth [6]: 76.2%
growth [7]: 86.6%
growth [8]: 95.7%
growth [9]: 95.7%
growth [10]: 104%
growth [11]: 107%
growth [12]: 87.7%
growth [13]: 96.8%
growth [14]: 91.3%
growth [15]: 110%
growth [16]: 103%
growth [17]: 101%
growth [18]: 95.6%
growth [19]: 90.6%
growth [20]: 96%

CC[C@]12C=CCN3CC[C@@]4(c5cc(NC(=O)CCC(=O)O[C@H]6CC[C@H]7[C@@H]8CC[C@H]9CC(=O)CC[C@]9(C)[C@H]8CC[C@]67C)c(OC)cc5N(C)[C@H]4[C@@](O)(C(=O)OC)[C@@H]1OC(C)=O)[C@@H]32
growth [1]: 89.7%
growth [2]: 70.9%
growth [3]: 99%
growth [4]: 95.6%
growth [5]: 64.5%
growth [6]: 52.4%
growth [7]: 63.6%
growth [8]: 56.7%
growth [9]: 74.7%
growth [10]: 69.1%
growth [11]: 86.8%
growth [12]: 41.7%
growth [13]: 77.7%
growth [14]: 83%
growth [15]: 66.2%
growth [16]: 74.3%
growth [17]: 68.4%
growth [18]: 74.1%
growth [19]: 94.5%
growth [20]: 67.5%
